Most compounds without a hit are left out; they make up all but 21% or so of the library.
HCV inhibitor – HCV inhibition | Huh7.5.1 HCVcc-Cre infection, luciferase reporter, 44 h | Potency, µM (series often up to 41.8 µM), for inactives: at the top dose activity change, negative = inhibition, hits mostly inhibitors | 340,000 compounds, 3.4% hits | AID 651820; also: potency is read from the fitted curve at half-maximal effect; % is scaled to controls: 0 for no effect and ±100 for the full control effect
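Antiviral activity was scored by luciferase reporter output from cells infected with HCVcc-Cre (~0.5 moi) in presence of compound, 44 h infection period, cells seeded 1,000/well 4 h prior.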
Pf growth 96h – P. falciparum growth inhibition at 96 hours; P. falciparum luciferase reporter growth, 96 h; Potency, µM (doses to about 28.7 µM), for the others: at the highest dose activity change, negative = inhibition, hits mostly inhibitors; 320,000 compounds, 6.9% hits; also: potency is read from the fitted curve at half-maximal effect; % is scaled to controls: 0 for no effect and ±100 for the full control effect
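Two-generation exposure (96 h) targets delayed-death phenotype. Reporter parasites carrying integrated firefly luciferase, in red cells at 2% hematocrit and 0.05% parasitemia final, kept at 37 C, 5% CO2; luminescence loss indicates inhibition.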
AMA1 RON2 block – disrupts binding of P. falciparum AMA1 to RON2. Potency, µM (titrated, usually from 58.2 µM), for the others: at the highest dose activity change, negative = inhibition, usual class: inhibitors. 360,000 compounds, 0.2% hits. AlphaScreen AMA1-biotinylated RON2 peptide binding. AID 720542;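 also: potency is read from the fitted curve at half-maximal effect; 0% = vehicle wells and -100% = peptide control; nearly all actives have a fitted effect of over 45% in size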
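AMA1 (3D7) with his tag at 25 nM final met compounds first, then biotinylated RON2 peptide at 25 nM; detection used donor plus acceptor beads, 10 µg/mL apiece, read by AlphaScreen after 30 min at room temperature.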
Shiga inhibitor – inhibitors of Shiga toxin in Vero cells | 290,000 compounds, 9.2% hits | inhibition, % at 38.7 µM | Vero cells, Shiga toxin protein synthesis inhibition reporter; in the data active = inhibition mostly above about 28%, no sharp cut-off; inactive = mostly below about 43%; also: 0% is about no effect
Pf growth 48h – P. falciparum growth inhibition at 48 hours (one generation). 310,000 compounds, 5.9% hits. AID 504832. Potency, µM (doses to about 28.7 µM), inactives show at the highest dose activity change, negative = inhibition, hits mostly inhibitors. P. falciparum luciferase growth in erythrocytes, 48 h; also: potency is read from the fitted curve at half-maximal effect; % is scaled to controls: 0 for no effect and ±100 for the full control effect
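Read-out is firefly luciferase luminescence from an integrated reporter in P. falciparum, so falling signal marks reduced parasite growth. Infected erythrocytes were at 2% hematocrit and 0.1% parasitemia (final) in Albumax-supplemented RPMI 1640.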
Cycloheximide cs – affects cycloheximide protein synthesis inhibition readout, counter-screen | cell reporter, cycloheximide protein synthesis inhibition counterscreen | max response, % | 300,000 compounds, 12% hits | AID 2314; in the data active = max response mostly above about 13%, no sharp cut-off; inactive = mostly below about 14%; also: read at 38.3 µM for the half of the compounds with a filed dose; 0% is about no effect
* marks the source's active call; other numbers are inactive results; ? = inconclusive; nt = not tested or not shown; [ ] = another dose, or the depositor's remark. Unless noted, calls follow the shape of the dose curve; as a rule, active = well fitted curve in the direction sought with a large enough effect; inconclusive = small, poorly fitted or top-dose-only effect, or another doubt; inactive = no such curve, though single readings can be large; an effect the other way counts as inactive or inconclusive.

SMILES	HCV inhibitor	Pf growth 96h	AMA1 RON2 block	Shiga inhibitor	Pf growth 48h	Cycloheximide cs
O=C(/C=C/[C@H]1O[C@@H](n2ccc(=O)[nH]c2=O)[C@H](O)[C@@H]1O)NCCCc1ccccc1	nt	nt	10%	nt	nt	nt
CCCNc1nc2ccccc2n2c(C)nnc12	-16%	9.3µM*	-6%	-9	8%	-1
O=c1[nH]c(C2CCN(S(=O)(=O)c3ccc(S(=O)(=O)NC4CC4)cc3)CC2)nc2c1nnn2Cc1ccccc1	2%	8%	1%	-1	3.7µM*	-4
N=c1n(Cc2ccc(Cl)cc2)c2ccccc2n1CC(O)COc1ccccc1 (centres undefined)	13µM*	-11%	-14%	-25	?	-4
Cc1cccc(N2CCN(C(=O)CSCc3c(C)noc3C)CC2)c1C	4µM*	62%	12%	20	2%	17
N/C(=N\OC(=O)CSc1ccccc1)c1ccncc1	0%	?	1%	79*	80%	47*
COc1ccc(N2CCN(c3nccs3)CC2)cc1	-3%	90%	-12%	72*	74%	37*
O=C(Nc1ccc(OC(=O)c2cccs2)cc1)c1ccco1	30%	?	33%	54*	14%	45*
CC(NC(=O)[C@H](C)N1C(=O)N2CCc3c([nH]c4ccccc34)[C@@]2(C)C1=O)c1ccccc1 (some centres undefined)	?	2%	?	6	?	-1
Cc1ccc(NC(=O)Cc2nc(COC(=O)c3c(F)cccc3Cl)cs2)cc1	8.9µM*	nt	23%	nt	nt	nt
O=C1NC(=O)C(=Cc2ccc(-c3ccc(Cl)cc3)o2)C(=O)N1	9%	37%	6%	0	21%	1
CCc1nc(SCC(=O)Nc2ccccc2Cl)n[nH]1	1%	?	-4%	26	28%	11
CC1(C(=O)NS(=O)(=O)c2ccc(C#N)cc2)CCN1C(=O)CC1CCCCC1 (centres undefined)	nt	nt	0%	nt	nt	nt
Cc1cc(OCC(=O)Nc2ccc(N3CCN(C)CC3)cc2)ccc1Cl	?	?	-11%	77*	-24%	38*
O=S(=O)(Nc1ccccc1)C1CCCCC1	-2%	nt	25%	nt	nt	nt
Cc1ccc(C(=O)CCNc2ccc(Br)cc2)o1	-21%	11%	-10%	62*	6%	27*
COCCN1CC(=O)N2C(c3cccc(C)c3)c3[nH]c4ccccc4c3C[C@H]2C1=O (some centres undefined)	4%	12µM*	-4%	5	13µM*	-8
COc1ccc(S(=O)(=O)N2Cc3ccccc3CC2C(=O)Nc2nccs2)cc1OC (centres undefined)	2%	nt	4%	92*	26%	43*
c1ccc(-c2noc(CN3CCN(c4cnccn4)CC3)n2)cc1	-7%	1%	10%	9	-16%	-1
Cc1cccc(C)c1NC(=O)C(c1cc2ccccc2o1)N1CCN(C)CC1 (centres undefined)	nt	nt	6%	nt	nt	nt
COc1ccc2cc(/C(C)=N/NC(=O)c3cc(C)oc3C)ccc2c1	nt	nt	-9%	nt	nt	nt
O=C(CC1C(=O)NCCN1Cc1ccccc1F)NC1CCCCCC1 (centres undefined)	nt	?	nt	-30	-7%	4
CCn1c(SCC(N)=O)nnc1C(C)C	3%	8.3µM*	-3%	-13	13%	-2
CS(=O)(=O)c1nc(S(=O)(=O)c2ccc(Cl)cc2)c(NCCCN2CCCC2=O)s1	5%	-5%	0%	24	-9%	-1
Fc1ccccc1CNc1ccc(Cl)cc1	20%	3%	12%	50*	?	28*

High-throughput results: PubChem, National Center for Advancing Translational Sciences (NCATS)
